Only some compounds are listed: those with a hit (about 5.5% of all), similar ones and a draw of the others.
Sfp PPTase inh – blocks B. subtilis Sfp PPTase activity. Biochemical Sfp PPTase activity, qHTS. Potency, µM, most hits filed as inhibitors. 310,000 compounds, 3.5% hits. AID 1490;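 also: the enzyme is Sfp with the accession as filed and its product quenches rhodamine fluorescence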
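With Hepes-Na pH 7.6 buffer containing 10 mM MgCl2, Sfp (15 nM) modified BHQ-2-YbbR (12.5 uM) using rhodamine-CoA (5 uM). Two reads 30 minutes apart at 525/598 nm yielded each well's rate.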
Coupling enz – coupling enzyme interference in Giardia aldolase counter-screen | coupling enzyme system counterscreen, AmpLite Red fluorescence | AID 2472 | activity change, negative = inhibition, % at 58.2 µM, hits read low | 290,000 compounds, 0.67% hits; in the data active = activity change below about -30%
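Compounds tested against the coupling enzymes alone at 57.5 uM final; readout was AmpLite Red fluorescence (525/598 nm) after 20 min at RT.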
ELG1 repair inh – inhibitors of ELG1-dependent DNA repair in HEK293T cells | HEK293T ELG1-luciferase reporter, luminescence, 16 h; DNA damage induced by 5-fluorouridine | Potency, µM (top dose mostly 46.1 µM), usual class: inhibitors | 330,000 compounds, 2.3% hits | AID 504467; also: nearly all actives have a fitted effect of over 55% in size
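Luminescence from the luciferase reporter, measured 30 min after ONE-Glo reagent at room temperature, was the read-out. Beforehand, 2,000 cells per well were exposed for 16 hr at 37 °C to 5-fluorouridine together with compound or vehicle.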
Giardia kill – Giardia lamblia killing; Giardia lamblia trophozoite viability; activity change, % at 7.66 µM, hits read low; 340,000 compounds, 0.15% hits; in the data active = activity change below about -80%; inconclusive = between about -30% and that limit;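 also: parasites exposed to compound for two days anaerobically before the ATP read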
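Luminescent ATP signal served as the viability read-out, measured 15-30 min after adding ATP detection reagent to trophozoites that had been incubated with compounds for 48 hrs at 37 deg C anaerobically at 100 cells/well.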
Large screens that a line does not name were inactive; ! = not confirmed by another sample. Unless noted, calls follow the shape of the dose curve; as a rule, active = well fitted curve in the direction sought with a large enough effect; inconclusive = small, poorly fitted or top-dose-only effect, or another doubt; inactive = no such curve, though single readings can be large; an effect the other way counts as inactive or inconclusive.

c1ccc(-c2cc(-c3nn4c(-c5ccco5)nnc4s3)c3ccccc3n2)cc1	Sfp PPTase inh inconclusive, ELG1 repair inh 21µM
NS(=O)(=O)c1ccc(NC(=S)NCCc2ccccc2)cc1	Sfp PPTase inh 7.9µM, ELG1 repair inh inconclusive
COc1ccc(N(CC(=O)NCCSCc2ccccc2Cl)S(C)(=O)=O)cc1Cl	none
c1cncc(CNc2ncnc3ccc(-c4cccnc4)cc23)c1	Sfp PPTase inh 79µM
COc1cc(CNc2ccccc2SC)cc(OC)c1OC	Sfp PPTase inh inconclusive, ELG1 repair inh inconclusive
CC1(c2ccc3ccccc3c2)NC(=O)N(CC(=O)N2CCN(c3ccccc3O)CC2)C1=O (stereo not given)	none (no result: Coupling enz)
CC(C)c1cc[n+](-c2nc([O-])sc2C=O)cc1	Sfp PPTase inh 40µM, Coupling enz -40
Cc1noc(C)c1NC(=O)N(C)C[C@@H]1Oc2ccc(NC(=O)CCC(F)(F)F)cc2CC(=O)N([C@@H](C)CO)C[C@@H]1C	none (no result: Sfp PPTase inh, Coupling enz)
CCOc1ccc(Cl)cc1S(=O)(=O)N1CCC(C(=O)N2CCCC2)CC1	none (no result: Coupling enz)
O=C(CC(Sc1ccc(Br)cc1)C(=O)O)c1ccc(F)cc1 (stereo not given)	Sfp PPTase inh 45µM
O=C1/C(=C/c2ccco2)SC(=S)N1c1cccnc1	Sfp PPTase inh 32µM, ELG1 repair inh inconclusive
CCOc1ccc(NS(=O)(=O)c2c(C)nc3sccn3c2=O)cc1	none
C=CCn1c(SCC(=O)NCC(c2ccccc2)N(C)C)nnc1C1CCCCC1 (stereo not given)	none (no result: Sfp PPTase inh, Coupling enz)
Cc1ccc(C(=O)Nn2c(O)c(C=C3N=c4ccccc4=N3)sc2=S)cc1	Sfp PPTase inh 50µM
CCc1c2c(nc3cccc(C(C)C)c13)-c1cccc(=O)n1C2	none (no result: ELG1 repair inh, Giardia kill)
COc1ccc(CNC(=O)c2c(C)nc3ccccn23)cc1	ELG1 repair inh 13µM
CCn1ncc(NC(=S)Nc2ccc(OC)c(OC)c2)c1C(N)=O	Sfp PPTase inh 32µM
COc1ccccc1NC(=O)c1cc2n(n1)C(C(F)(F)F)CC(c1ccc3c(c1)OCO3)N2 (stereo not given)	ELG1 repair inh 16µM
O=C1c2cccc3cccc(c23)C(=O)N1/N=C/c1ccc(O)cc1O	none
S=C(Nc1ccccc1)c1ccccn1	Sfp PPTase inh 45µM!, ELG1 repair inh inconclusive
COc1cccc(/C(C#N)=C/c2c(-c3ccc(Cl)cc3)nc3c(C)cccn23)c1	ELG1 repair inh 14.6µM
Nc1c(C(=O)OCC(=O)Nc2cccc([N+](=O)[O-])c2)[nH]c(=O)[nH]c1=O	none (no result: Sfp PPTase inh, Coupling enz)
COc1ccc(OC)c(NC(=O)c2c(NC(=O)CCC(=O)O)sc3c2CCCCC3)c1	Sfp PPTase inh 50µM
COc1ccc(Cc2nn3c(Cn4nnc5ccccc54)nnc3s2)cc1	Sfp PPTase inh 16µM, ELG1 repair inh inconclusive
CC(N)COC(=O)C(CCCCN)NC(=O)Cc1c(-c2ccc3ccccc3c2)[nH]c2c1ccc1ccccc12 (stereo not given)	Sfp PPTase inh inconclusive (no result: ELG1 repair inh, Giardia kill)
Nc1nc2c(nc(Br)n2C2OC(CO)C(O)C2O)c(=O)[nH]1 (stereo not given)	none (no result: ELG1 repair inh, Giardia kill)
CCN1C(=O)CC(N2CCN(c3ccc(C(=O)c4ccncc4)cc3)CC2)C1=O (stereo not given)	ELG1 repair inh 15µM
NS(=O)(=O)c1ccc(NC2=CC(=O)C(=O)c3ccccc32)cc1	Coupling enz -71, ELG1 repair inh 10µM
CC(=O)N/N=C(\N)c1nonc1N	Sfp PPTase inh 89µM, ELG1 repair inh inconclusive
COc1cc(OC)cc(C(=O)NNC(=O)c2cc(S(=O)(=O)N3CCOCC3)ccc2F)c1	none (no result: Sfp PPTase inh, Coupling enz)
O=C1Nc2ccc(Br)cc2/C1=C/C(=O)c1ccc2c(c1)OCO2	Sfp PPTase inh 56µM
CC1(C)S[C@H]2C(NC(=O)[C@@H](N)c3ccc(O)cc3)C(=O)N2[C@@H]1C(=O)O (stereo not given in full)	none (no result: ELG1 repair inh, Giardia kill)
CCN(CC)CCNc1cc(C)nc2c1C(=O)C(=O)C=C2N1CCCCC1	Coupling enz -64
CCN(CC(=O)NCc1cccs1)C(=O)c1ccc(S(=O)(=O)Nc2ccccc2F)cc1	none (no result: Sfp PPTase inh, Coupling enz)
CC(=O)c1cccc(NC(=O)Nc2cc3sccc3n2C)c1	Sfp PPTase inh 39.8µM (no result: Giardia kill)
CC(=O)N1CCC2(CC1)C(C#N)=C(N)Oc1c2sc2nc(C)cc(C)c12	none
CCOc1ccc2c(O)csc2c1	Sfp PPTase inh 50.1µM
COc1cc(NC(=S)NCCc2ccc(S(N)(=O)=O)cc2)c(OC)cc1Cl	Sfp PPTase inh 16µM
O=C(NC1CCC1)C1CCC(=O)N(Cc2ccccc2F)C1 (stereo not given)	ELG1 repair inh inconclusive (no result: Coupling enz)
CCOC(=O)Cc1c[nH]c(=S)[nH]c1=O	Sfp PPTase inh 79µM
CCOc1ccc(-n2c(N)c(C(=O)NCc3cccnc3)sc2=S)cc1	Sfp PPTase inh inconclusive
O=C(Nc1ccncc1)C1CCN(S(=O)(=O)c2ccc(Cl)c(C(F)(F)F)c2)CC1	none (no result: Sfp PPTase inh, Coupling enz)
CC(C)c1ccc(-n2c(-c3ccccc3)c[n+]3c2CCc2ccccc2-3)cc1	ELG1 repair inh 2.3µM
CC(=O)N=c1c(C#N)cc2c(=O)n3cccc(C)c3nc2n1Cc1ccco1	ELG1 repair inh inconclusive
COc1ccc(CN2CCN(Cc3ccco3)CC2)c(OC)c1	Sfp PPTase inh 56µM
Cc1cccnc1NC(=O)c1ccc(NS(=O)(=O)/C=C/c2ccccc2)cc1	none (no result: Sfp PPTase inh, Coupling enz)
COc1cccc(CN2CC34CC(c5ccc(C(C)=O)cc5)C(CC3S2(=O)=O)O4)c1 (stereo not given)	none (no result: ELG1 repair inh)
O=C1NC(c2ccccc2)Nc2c1sc(=S)n2-c1ccccc1 (stereo not given)	Sfp PPTase inh 31.6µM, ELG1 repair inh inconclusive
Cc1cc(C)c2cc(C#N)c(NCCOC(=O)c3ccccc3C)nc2c1	none
CNC(=O)COC(=O)c1cc(F)c(F)cc1Cl	none
CCC1S/C(=C(\C#N)C(=O)NCc2ccco2)N(c2ccc(Br)cc2)C1=O (stereo not given)	none
CCOc1ccc(NC(=O)/C(C=Nc2ccccc2)=C(\C)O)cc1	none
Cc1ccc2oc(C(=O)N(Cc3ccc(N(C)C)cc3)C3CCS(=O)(=O)C3)c(C)c2c1 (stereo not given)	none (no result: Coupling enz)
O=C(COc1ccc(S(=O)(=O)NC2CCCCC2)cc1Cl)NCc1cccnc1	Sfp PPTase inh 18µM
COc1ccc(-c2nnc3n2-c2ccccc2SC3)cc1OC	Sfp PPTase inh 79.4µM
CCN(CC)C1=CC(=[N+]2CCCC2)CC(C)(C)C1	none
CCc1nnc(NC(=O)C2CCCO2)s1 (stereo not given)	ELG1 repair inh inconclusive
Cc1ncc(CO)c2c1Oc1nc(-c3ccccc3)nc(SCC(=O)N(C)c3ccccc3)c1C2	ELG1 repair inh inconclusive (no result: Coupling enz, Giardia kill)
